Source: PubChem BioAssay AID1851 (National Center for Advancing Translational Sciences (NCATS), 2009)
“And” between values parts separate entries of the source, which are not always exact repeats. Equal values may be shown once. The campaign covered roughly 16,000 compounds. About 2,600 (16%) were called active. About 20% were inconclusive and are not listed. Not all results are given here. A number with no mark means an inactive call. Calls come from the whole dose curve; as a rule, active = well fitted curve in the direction sought with a large enough effect; inconclusive = small, poorly fitted or top-dose-only effect, or effect the other way; inactive = no such curve, though single readings can be large or run the other way.
% is set by controls: 0 for no effect and ±100 for the full control effect.

What follows are compounds tested against Cytochrome P450 2D6 (Homo sapiens) (UniProt P10635) (assay: Cytochrome panel assay with activity outcomes). Conditions: recombinant CYP, pro-luciferin dealkylation, luminescence, p450-cyp2d6; series mostly up to 57.1 µM; activity, negative = inhibition: at the top concentration.
Sequence of Cytochrome P450 2D6 (Homo sapiens) (P10635 whole entry, looked up): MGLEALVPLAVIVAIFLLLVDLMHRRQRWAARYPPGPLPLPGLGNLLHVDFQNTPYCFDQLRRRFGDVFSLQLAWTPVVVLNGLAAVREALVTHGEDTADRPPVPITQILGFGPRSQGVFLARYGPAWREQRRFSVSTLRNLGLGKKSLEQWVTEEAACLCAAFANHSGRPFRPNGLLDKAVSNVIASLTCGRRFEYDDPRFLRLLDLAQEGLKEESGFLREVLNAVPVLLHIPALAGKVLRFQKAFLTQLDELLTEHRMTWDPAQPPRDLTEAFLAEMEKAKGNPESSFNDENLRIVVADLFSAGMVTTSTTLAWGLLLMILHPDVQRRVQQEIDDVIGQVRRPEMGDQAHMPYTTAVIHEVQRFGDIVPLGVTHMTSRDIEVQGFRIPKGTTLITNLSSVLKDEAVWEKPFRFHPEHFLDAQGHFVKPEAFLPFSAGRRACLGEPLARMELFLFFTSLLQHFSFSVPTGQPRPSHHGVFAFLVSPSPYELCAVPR
In the case of `O=C(Oc1ccccc1N1C(=O)C2CCCCC2C1=O)c1ccccc1` (stereo not drawn), the AC50 is reported as “inactive”. With `CON(C)C(=O)c1nnc2c3ccccc3n(S(=O)(=O)c3ccc(C)cc3)c2n1` the activity, negative = inhibition was -3.04% [at 11.4 µM] and -5.32% [at 11.4 µM]. For `CN(C)S(=O)(=O)c1ccc(NC(=O)COC(=O)c2ccccn2)cc1`, the “activity, negative = inhibition” value was -12.2%. In the case of `Cc1cc(OC(=O)c2ccccc2Cl)cc(=O)n1C`, the “activity, negative = inhibition” value is reported as -6.09%. With `COc1ccccc1NC(=O)c1nn(-c2cccc(C(F)(F)F)c2)ccc1=O` the “activity, negative = inhibition” value was -12.9%. In the case of `CN(C)c1ncc2nc(-c3cc(F)cc(F)c3)c(=O)n(Cc3cccs3)c2n1`, the “activity, negative = inhibition” value is reported as -2.95%. In the case of `COc1ccc2[nH]cc(CCNc3ccnc(-c4ccccc4Cl)n3)c2c1`, the AC50 is reported as 20 µM (active). For `CO[C@H]1COC(=O)[C@H](Cc2ccccc2)NC(=O)C/C=C\[C@@H](C)[C@H](OC)COC(=O)C/C=C\[C@@H]1C`, the “activity, negative = inhibition” value was 11.3% [at 11.4 µM]. `Cc1cccc(C)c1NC(=S)NC(=O)CCc1ccccc1` was tested, and the “activity, negative = inhibition” value was -13.9%. `COc1ccc(C(C)(C)C)cc1NC(=O)c1cncc(Br)c1` was tested, and the “activity, negative = inhibition” value was 9.49%. With `C[C@@H](COc1ccccc1)N(CCCl)Cc1ccccc1` the AC50 was 0.158 µM (active). With `CCOC(=O)CCCNC(=O)CCCNC(=O)C(c1ccccc1)c1ccccc1` the AC50 was 0.891 µM (active). In the case of `COc1ccc(-n2nnnc2-c2cn(C)nc2C(F)(F)F)cc1`, the “activity, negative = inhibition” value is reported as -7.4%. In the case of `Nc1nc(N)c(N=Nc2ccc(C(=O)O)c(O)c2)c(N)n1`, the activity, negative = inhibition is reported as -8.46% [at 11.4 µM]. `CNc1ncnc2ccc(-c3ccccc3CN(C)C)cc12` was tested, and the AC50 was 10 µM (active). For `Cc1ccc(C(=O)COC(=O)CNC(=O)C(c2ccccc2)c2ccccc2)cc1[N+](=O)[O-]`, the “activity, negative = inhibition” value was -8.5%. In the case of `CCCCn1c(SC(C)C(N)=O)nc2cc(C(=O)OC)ccc2c1=O` (stereo not drawn), the “activity, negative = inhibition” value is reported as 28.8%. With `COc1ccc([N+](=O)[O-])cc1NC(=S)NC(NC(=O)Cc1ccc(OC)c(OC)c1)C(Cl)(Cl)Cl` (stereo not drawn) the AC50 was 0.355 µM (active). `COc1cccc(C2=NOC(C(=O)NCCN3CCOCC3)C2)c1` (stereo not drawn) was tested, and the “activity, negative = inhibition” value was -13.5%. `Cc1ccccc1C(C(=O)NC1CCCC1)N(C(=O)Cc1cccs1)c1ccc2c(c1)OCCO2` (stereo not drawn) was tested, and the “activity, negative = inhibition” value was -26.2%. With `O=C(CSCc1cccc(Cl)c1)N/N=C/c1ccc(OCC(=O)N2CCCCC2)cc1` the AC50 was 17.8 µM (active). For `Cc1ccc2c(c1)N(CCC(=O)NCc1ccc3c(c1)OCO3)C(=O)CO2`, the AC50 was 14.1 µM (active). In the case of `O=C(CSc1ccc(C(F)(F)F)cc1[N+](=O)[O-])Nc1ccccc1`, the “activity, negative = inhibition” value is reported as -20.2%. `CS(=O)(=O)c1ccc(Cn2c3c(c4cc(F)cc(F)c42)CCC[C@H]3CC(=O)O)cc1` was tested, and the “activity, negative = inhibition” value was -11.8%. For `CCOc1ccc(-n2cc(C(=O)NCc3ccco3)c3cc(OC)c(OC)cc3c2=O)cc1`, the “activity, negative = inhibition” value was 5.46%. In the case of `C=CCNC(=O)C1CCN(S(=O)(=O)CC)CC1`, the “activity, negative = inhibition” value is reported as -8.48%. For `COc1cc(CN2CCN(C(=O)CC(C)C)CC2)cc(OC)c1OC`, the “activity, negative = inhibition” value was -10.3%. In the case of `Cc1ccc(N2C(=O)CSC2c2cccnc2)cc1F` (stereo not drawn), the “activity, negative = inhibition” value is reported as -6.23%. `N#[N+]c1ccc(Nc2ccccc2)cc1` showed an activity, negative = inhibition of 7.95% [at 11.4 µM]. `Cc1cnc(NC(=O)CCCc2nc3ccccc3s2)s1` was tested, and the “activity, negative = inhibition” value was -11%. `COc1cc(OC)nc(NC(C)=O)n1` was tested, and the “activity, negative = inhibition” value was 2.26%. `Cc1cc(/C=C(/C#N)C(=O)Nc2ccccc2)c(C)n1-c1cccnc1` was tested, and the “activity, negative = inhibition” value was 3.42%. For `CCOC(=O)Cc1csc(NC(=O)CCCCCN2C(=O)c3ccccc3C2=O)n1`, the AC50 was 14.1 µM (active). `O=C(/C=C/c1ccc(Br)cc1)NC1CCCCCC1` was tested, and the “activity, negative = inhibition” value was -29.1%. In the case of `Cc1cccc(C(=O)O/N=C(\N)c2cccc([N+](=O)[O-])c2)c1`, the “activity, negative = inhibition” value is reported as 1.21%. For `COCC(=O)N1CCC2(CC1)CN(Cc1cc(C(F)(F)F)cc(C(F)(F)F)c1)C2`, the “activity, negative = inhibition” value was -9.81%. For `O=C1NC(=O)C(c2ccccc2[N+](=O)[O-])=C1Nc1ccc(O)c(Cl)c1`, the “activity, negative = inhibition” value was 2.19%. `CC1CCN(CC(=O)N2c3ccccc3Sc3cc4ccccc4cc32)CC1` was tested, and the AC50 was 3.98 µM (active). In the case of `CCc1cc2c(NCc3ccco3)ncnc2s1`, the AC50 is reported as 17.8 µM (active). For `CN1CCN(c2ncc3nc(-c4cccc(C#N)c4)c(=O)n(CCC#N)c3n2)CC1`, the “activity, negative = inhibition” value was 2.23%. For `COc1cc2c(cc1OC)C(C(=O)N1CCOCC1)C(c1cccs1)N(C)C2=O` (stereo not drawn), the “activity, negative = inhibition” value was 10.7%. `CCC(=O)Nc1cc2c(cc1C(=O)c1ccccc1)OCCO2` was tested, and the “activity, negative = inhibition” value was -0.416%. `O=S(=O)(Nc1ccc(Cc2ccncc2)cc1)c1cccs1` was tested, and the AC50 was 0.355 µM (active). With `COc1cc(C(=O)NC(=S)Nc2cccc(-c3cc4ccccc4oc3=O)c2)cc(OC)c1OC` the “activity, negative = inhibition” value was 20.4%. In the case of `CC1(C)CC(NCc2ccc3c(c2)OCO3)CCO1` (stereo not drawn), the AC50 is reported as 0.631 µM (active). `O=S(=O)(O)c1cc(N=Nc2cccc3ccccc23)c(O)c2ncccc12` gave an activity, negative = inhibition of -9.94% [at 11.4 µM]. In the case of `O=C(N/N=C1\CCCc2ccccc21)c1ccc([N+](=O)[O-])cc1Cl`, the “activity, negative = inhibition” value is reported as 3.67%. For `Cc1ccccc1CN1C2=NCCN2C(=O)C2=C1CCN(Cc1ccccc1)C2`, the activity, negative = inhibition was -16.1% [at 11.4 µM].
